# Source: PubChem BioAssay (several laboratories)
# G6PDH counter: inhibits Leuconostoc G6PDH, flagging false hits in G6PDH-based assays; actives 0.12% (n = 200,000); Purified L. mesenteroides G6PDH, diaphorase/resazurin coupled fluorescence, 45 min; inhibition, % at 5 µM; in the data active = inhibition above about 50%
# PHOSPHO1 inh: blocks human PHOSPHO1 phosphatase activity; recombinant PHOSPHO1, absorbance phosphatase assay; actives 1.1% (n = 290,000); inhibition, % at 13.3 µM; Q8TCT1; AID 1565; in the data active = inhibition above about 60%
# p97 ATPase inh: human p97 ATPase inhibition; P55072; recombinant p97 ATPase, Kinase-Glo ATP luminescence, 3 h; inhibition, % at 8 µM; actives 0.42% (n = 220,000); AID 1481; in the data active = inhibition above about 15%;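 also: 0% = DMSO vehicle and 100% = wells lacking enzyme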
# SUMO HTRF inh: SUMOylation inhibition; P63279; HTRF SUMOylation assay, SAE1/SAE2 + UBC9, in vitro; inhibition, % at 35 µM; actives 0.36% (n = 290,000); in the data active = inhibition above about 50%, passing the limit was not always enough; inconclusive = no clear call, values can overlap the other calls
# Target sequence (P63279 whole entry, looked up): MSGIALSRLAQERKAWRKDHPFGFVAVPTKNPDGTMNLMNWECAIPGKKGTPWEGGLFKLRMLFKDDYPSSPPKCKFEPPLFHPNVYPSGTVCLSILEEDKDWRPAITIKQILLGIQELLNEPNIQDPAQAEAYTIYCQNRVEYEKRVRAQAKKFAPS
# PfM18AAP inh-1: PfM18AAP enzyme inhibition. recombinant PfM18AAP, H-Glu-NHMec fluorogenic cleavage. inhibition, % at 7.35 µM. actives 1.2% (n = 290,000);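 active = inhibition above the campaign mean inhibition over all tested compounds plus 3 SD, cut at about 28% in these data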;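 also: 0% = plate median of test compound wells and 100% = 2 mM ZnCl2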
# HDAC3 inh: blocks human histone deacetylase 3 | inhibition, % at 8.3 µM | recombinant HDAC3, fluorogenic peptide/trypsin coupled, fluorescence | actives 0.15% (n = 320,000) | AID 2718; in the data active = inhibition above about 26%, passing the limit was not always enough; inconclusive = no clear call, values can overlap the other calls
# PfM18AAP inh-2: confirmation of Plasmodium falciparum M18 aspartyl aminopeptidase inhibitors; shares compounds with PfM18AAP inh-1; recombinant PfM18AAP, H-Glu-NHMec fluorogenic cleavage; inhibition, % at 7.35 µM; actives 28% (n = 2,400); AID 2170;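 active = mean inhibition over replicate wells above the hit cutoff set for the earlier primary screen, cut at about 29% in these data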;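 also: 0% = median of test compound wells and 100% = 2 mM ZnCl2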
# CTSL1 confirm: Cathepsin L (human) inhibition, confirmation; 2,400 tested, under 10 active; shares compounds with PfM18AAP inh-1; purified cathepsin L1, Z-Leu-Arg-MCA fluorescence; inhibition, % at 5.96 µM;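 active = average inhibition across replicates above the hit cutoff set in the earlier primary screen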;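 also: 0% = median of test compound wells and 100% = Z-Phe-Ala-diazomethylketone 1 µM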
# Target sequence (P07711 whole entry, looked up): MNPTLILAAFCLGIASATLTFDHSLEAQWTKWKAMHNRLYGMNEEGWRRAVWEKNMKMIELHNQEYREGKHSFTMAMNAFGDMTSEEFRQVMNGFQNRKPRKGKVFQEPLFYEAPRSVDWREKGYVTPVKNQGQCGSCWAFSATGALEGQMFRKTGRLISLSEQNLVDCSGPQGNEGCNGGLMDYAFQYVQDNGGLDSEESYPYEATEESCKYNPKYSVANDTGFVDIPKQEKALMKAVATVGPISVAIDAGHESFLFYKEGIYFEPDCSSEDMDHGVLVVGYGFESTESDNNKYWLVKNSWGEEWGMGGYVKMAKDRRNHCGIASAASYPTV
# The depositor's hits bear a star; ? = inconclusive; nt = no result shown. Compounds with a hit are over-represented: about 2.5% of the library has one in this group of screens.
SMILES,G6PDH counter,PHOSPHO1 inh,p97 ATPase inh,SUMO HTRF inh,PfM18AAP inh-1,HDAC3 inh,PfM18AAP inh-2,CTSL1 confirm
CC(C(=O)NC(N)=O)N1C(=O)NC(c2ccccc2)(c2ccccc2)C1=O (centres undefined),nt,23.7,nt,5.7,3.0,-1.3,nt,nt
Cc1cc(C)n2nc(SCN3C(=O)c4ccccc4C3=O)nc2n1,6.6,54.0,4.9,-18.3,76.9*,10.5,-42.4,2.7
O=C(CCl)N(C1CCCC1)C1CCS(=O)(=O)C1 (centres undefined),nt,22.4,nt,7.5,-6.6,2.3,nt,nt
CC(=O)c1csc(COc2ccc(Cl)cc2)n1,nt,16.2,6.5,-2.4,-0.9,0.6,nt,nt
O=[N+]([O-])c1ccc(N/N=C/c2ccc(OCc3cccc4ccccc34)cc2)nc1,1.6,-5.3,0.7,16.9,44.8*,-8.5,-38.5,2.1
CCn1nc(C)c(CNC(=O)c2ccc(OC3CCN(Cc4ccccn4)CC3)cc2)c1C,nt,12.3,nt,12.0,-3.1,2.1,nt,nt
O=C1NC(=O)/C(=C\c2ccc(O)cc2O)S1,27.6,42.6,5.1,37.7,89.5*,?,85.6*,2.2
CCOC(=O)Nc1sc2c(c1C(=O)OCC)CCC2,4.1,-11.8,-2.8,22.5,-8.3,2.8,nt,nt
Cc1ccc(C(=O)N2CCN(c3ccc(N4CCOCC4)nn3)CC2)cc1,nt,nt,nt,nt,nt,-5.6,nt,nt
CCN1CCCC1CNC(=O)c1cc(COc2ccc(C)c(C)c2)on1 (centres undefined),nt,54.7,nt,-5.3,2.9,-3.4,nt,nt
O=C(NNc1nc2ccccc2s1)Nc1ccc(Cl)c(Cl)c1,nt,0.1,3.9,11.9,60.0*,3.0,48.5*,-4.5
CC1CCCC(NC(=O)CN2C(=O)NC(C)(c3cc(F)ccc3F)C2=O)C1C (centres undefined),nt,nt,nt,nt,nt,-4.2,nt,nt
Oc1ccc(/C=N/N2CCN(C3c4ccccc4-c4ccccc43)CC2)cc1O,nt,31.8,14.1,-14.7,50.5*,4.2,35.6*,-4.6
Cc1ccc(CS(=O)Cc2ccc(C(=O)N3CCN(C4CCCCC4)CC3)o2)cc1 (centres undefined),nt,20.7,nt,5.7,-7.0,-2.6,nt,nt
N#CCSCC(=O)Nc1ccccc1,7.4,-21.2,1.4,14.5,3.8,-8.7,nt,nt
Cc1cc(NS(=O)(=O)c2ccc(NC(=O)CSc3nc4ncc(Cl)cc4[nH]3)cc2)nc(C)n1,nt,11.7,1.6,21.0,2.7,5.4,nt,nt
O=C(Nc1ccc(-n2cccn2)cc1)C1CCCCN1Cc1cccc2c1OCO2 (centres undefined),nt,52.8,nt,-6.0,-11.2,0.2,nt,nt
N#CC1=C(N)SC(N)=C(C#N)C1c1c(Cl)cccc1Cl,40.6,81.6*,5.1,-6.7,45.5*,8.4,-12.8,2.2
O=S1(=O)N=C(Nc2nncs2)c2ccccc21,5.3,97.4*,1.9,19.2,41.3*,9.9,51.5*,0.2
Cc1c2cnn(CC(=O)NCCCN3CC(C)CC(C)C3)c(=O)c2c(C)n1Cc1ccccc1Cl (centres undefined),nt,50.7,nt,-8.4,-8.8,1.7,nt,nt
CCCOP(=O)(c1ccc(N(C)C)cc1)C(O)c1ccc(Cl)cc1 (centres undefined),nt,42.0,nt,10.1,-0.4,0.5,nt,nt
Cc1ccc(NC(=O)C2=CCN(S(=O)(=O)c3ccc(F)cc3)CC2)cc1,9.4,-8.6,0.5,-2.8,1.2,-1.0,nt,nt
Cc1cc(/C=N/Nc2ccc([N+](=O)[O-])cn2)c(C)n1-c1ccc(C(=O)O)cc1,2.7,8.9,10.5,nt,50.3*,10.5,-24.2,-2.5
CC[n+]1c(/C=C(\C)Nc2ccccc2)sc2ccccc21,6.3,-6.6,3.1,-7.7,20.6,?,nt,nt
COC(=O)c1sccc1S(=O)(=O)NCc1ccc(S(N)(=O)=O)cc1,nt,12.5,nt,19.4,3.0,-9.9,nt,nt
COc1ccc(OC)c(NC(=O)NC2(C(F)(F)F)Oc3ccccc3O2)c1,20.5,3.4,-4.4,23.4,62.7*,1.1,-7.4,2.2
Cc1ccc(CN2CCN(/N=C/c3ccc(O)c(O)c3)CC2)cc1,nt,23.9,nt,-3.0,63.7*,-2.7,37.8*,-0.6
COc1cc(C2CC(=O)C3=C(C2)Nc2ncnn2C3c2cccs2)cc(OC)c1OC (centres undefined),nt,-4.5,-2.1,20.9,-10.4,-2.9,nt,nt
O=C(COc1ccc(C(=S)N2CCOCC2)cc1Cl)Nc1ccccc1Cl,5.0,44.7,4.5,3.4,42.2*,12.5,-18.7,0.7
